Values without a mark were called inactive. Records with an inconclusive call do not appear. Activity calls are given as the source filed them. Unless noted, calls follow the shape of the dose curve; as a rule, active = well fitted inhibition curve with a large enough effect; inconclusive = small, poorly fitted or top-dose-only effect; inactive = flat fitted curve, though single readings scatter.
System: not listed separately
Assay: Drug repurposing screens with cells derived from glioblastoma tumor samples (AID 1345199); also: nearly all actives have a fitted effect of over 40% in size; also: potency is read from the fitted curve at half-maximal effect; as to activity, negative = cell killing: % is scaled to controls: 0 for no effect and ±100 for the full control effect
Details: GBM patient neurospheres viability, ATP luminescence, 48 h; at 46 µM (top of the series); tumour line A
Method in brief: (§1)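 Primary testing used CD133+ neurospheres from four GBM patients, seven concentrations, 48 h exposure and ATP-based viability; confirmation added three slower-growing patient lines.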

SMILES | activity, negative = cell killing [%]
CCC1(CC)C(=O)NC(=O)NC1=O | -22.6
CN1C(=O)CN=C(c2ccccc2)c2cc([N+](=O)[O-])ccc21 | -31.9
CNC(C)Cc1ccccc1OC (stereo not given) | -24.5
COP(=O)(OC)C(O)C(Cl)(Cl)Cl (stereo not given) | -20.1
COC(=O)C1=CCCN(C)C1 | -22.4
CCOC(=O)NC(O)C(Cl)(Cl)Cl (stereo not given) | -17.3
OC(O)C(Cl)(Cl)Cl | -19
O=C(O)Cc1ccccc1 | -19.6
O=C(O)c1nn(Cc2ccc(Cl)cc2Cl)c2ccccc12 | -31.3
CC1=C2[C@H]3OC(=O)[C@@H](C)[C@@H]3CC[C@@]2(C)C=CC1=O | -23.4

Same assay, conditions: GBM patient neurospheres viability, ATP luminescence, 48 h; tumour line A

SMILES | Potency
C[C@H]1CNCCc2ccc(Cl)cc21 | 11.2 µM (active)
COP(=O)(OC)OC=C(Cl)Cl | 7.08 µM (active)
CCN(CC)CCOC(=O)C(C)(c1ccccc1)c1ccccc1 | 10 µM (active)

System: astro (control astrocytes)
Assay: as above
Details: viability, ATP luminescence, 48 h; series mostly up to 45.9 µM; activity, negative = cell killing: at the top concentration
Method in brief: as §1

SMILES | activity, negative = cell killing | Potency
CCC1(CC)C(=O)NC(=O)NC1=O | -16.7% | 
CC(C)(C)OC(=O)c1ncn2c1[C@@H]1CCCN1C(=O)c1c(Br)cccc1-2 | -5.99% | 
CN1C(=O)CN=C(c2ccccc2)c2cc([N+](=O)[O-])ccc21 | -26.8% | 
CNC(C)Cc1ccccc1OC (stereo not given) | -6.41% | 
COP(=O)(OC)C(O)C(Cl)(Cl)Cl (stereo not given) | -18% | 
C[C@H]1CNCCc2ccc(Cl)cc21 | -12.5% | 
COc1cc(N)c(Cl)cc1C(=O)NC1CN2CCC1CC2 (stereo not given) | -18.1% | 
COC(=O)C1=CCCN(C)C1 | -9.57% | 
C[C@@H]1CN(C2CCC(C#N)(c3ccc(F)cc3)CC2)CC[C@]1(C(=O)O)c1ccccc1 (stereo not given in full) | -11.6% [at 21.2 µM] | 
CCOC(=O)NC(O)C(Cl)(Cl)Cl (stereo not given) | -5.01% | 
OC(O)C(Cl)(Cl)Cl | -11.3% | 
O=C(O)Cc1ccccc1 | -19.3% | 
CC(C)(O)C(Cl)(Cl)Cl | -13.2% | 
C[N+]1(CCC(C(N)=O)(c2ccccc2)c2ccccc2)CCCCC1 | 0.273% | 
Cc1ccc(N=CN(C)C=Nc2ccc(C)cc2C)c(C)c1 | -12.3% | 
CN(C)C(=O)Oc1cc(OC(=O)N(C)C)cc(C(O)CNC(C)(C)C)c1 (stereo not given) | -14.1% [at 21.2 µM] | 
O=C(O)c1nn(Cc2ccc(Cl)cc2Cl)c2ccccc12 | -29.2% | 
COCC(=O)N(c1c(C)cccc1C)C(C)C(=O)OC (stereo not given) | -8.34% | 
NC(=O)OCCCc1ccccc1 | -15% | 
CCOP(=S)(OCC)O/N=C(\C#N)c1ccccc1 | 0.326% | 
C[N+]1(C)[C@@H]2CC[C@H]1CC(OC(=O)C(CO)c1ccccc1)C2 (stereo not given in full) |  | inactive
CC1=C2[C@H]3OC(=O)[C@@H](C)[C@@H]3CC[C@@]2(C)C=CC1=O | -4.17% | 

Molecular target: Nuclear receptor subfamily 1 group I member 2 (Rattus norvegicus) (UniProt Q9R1A7)
Assay: qHTS assay for small molecule activators of the rat pregnane X receptor (rPXR) signaling pathway (AID 651751; call rule not given here; also: 0% is about no effect)
Details: rPXR reporter cells, luciferase (One-Glo), 24 h

Nuclear receptor subfamily 1 group I member 2 (Rattus norvegicus), sequence (Q9R1A7 whole entry, looked up): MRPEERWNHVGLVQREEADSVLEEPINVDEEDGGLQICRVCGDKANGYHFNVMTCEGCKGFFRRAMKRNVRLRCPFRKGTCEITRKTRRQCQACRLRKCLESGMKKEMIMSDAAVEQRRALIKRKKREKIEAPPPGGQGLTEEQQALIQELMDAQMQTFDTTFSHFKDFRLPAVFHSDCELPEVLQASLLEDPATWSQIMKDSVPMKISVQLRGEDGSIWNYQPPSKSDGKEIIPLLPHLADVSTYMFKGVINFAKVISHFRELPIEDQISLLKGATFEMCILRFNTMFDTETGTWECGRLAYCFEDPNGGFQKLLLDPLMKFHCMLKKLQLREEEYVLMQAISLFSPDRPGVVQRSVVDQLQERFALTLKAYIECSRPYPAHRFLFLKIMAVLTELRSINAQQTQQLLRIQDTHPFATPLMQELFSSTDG

SMILES | max response [%]
COP(=O)(OC)C(O)C(Cl)(Cl)Cl (stereo not given) | 3.3
Cc1ccc(N=CN(C)C=Nc2ccc(C)cc2C)c(C)c1 | 4.54
COP(=S)(OC)Oc1ccc(Sc2ccc(OP(=S)(OC)OC)cc2)cc1 | 1.29
COCC(=O)N(c1c(C)cccc1C)C(C)C(=O)OC (stereo not given) | 3.13
CCOP(=S)(OCC)O/N=C(\C#N)c1ccccc1 | -0.568

From PubChem BioAssay (NCATS)
